# Measured values reported in the supplement of paper PMC8728848.
# About 410 targets per protein were measured; listed, in parts, are those with the strongest signals and a random draw of the rest.
# B1: pilr alpha (protein)
# chain: MLYGVTQPKHLSASMGGSVEIPFSFYYPWELATAPDVRISWRRGHFHRQSFYSTRPPSIHKDYVNRLFLNWTEGQKSGFLRISNLQKQDQSVYFCRVELDTRSSGRQQWQSIEGTKLSIT
# Legend:
# Assay in all cases: glycan array binding signal (z-score within array); higher = stronger binding
# Details in all cases: glycan notation: IUPAC condensed, linker removed
# [1] = molecular target: Fuc(a1-2)Gal(b1-4)GlcNAc(b1-2)Man(a1-3)[Fuc(a1-2)Gal(b1-4)GlcNAc(b1-2)Man(a1-6)]Man(b1-4)GlcNAc(b1-4)[Fuc(a1-6)]GlcNAc
# Outline: (§1)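 The binding signal is a Z-score computed within each array. Data were drawn from 3228 arrays in the Consortium for Functional Glycomics database, restricted to those with a known protein sequence. Scores were averaged over arrays of the same protein sequence at different concentrations or buffers, and over linkers, and negative values can be taken as non-binding.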
# [2] = molecular target: Fuc(a1-2)[GalNAc(a1-3)]Gal(b1-3)GlcNAc(b1-3)GalNAc
# Outline: as §1
# [3] = molecular target: Fuc(a1-2)[GalNAc(a1-3)]Gal(b1-4)[Fuc(a1-3)]GlcNAc(b1-3)GalNAc
# Outline: as §1
# [4] = molecular target: Fuc(a1-3)[Gal(b1-4)]GlcNAc(b1-2)Man(a1-3)[Fuc(a1-3)[Gal(b1-4)]GlcNAc(b1-2)Man(a1-6)]Man(b1-4)GlcNAc(b1-4)GlcNAc
# Outline: as §1
# [5] = molecular target: Gal(a1-3)Gal(b1-3)GlcNAc
# Outline: as §1
# [6] = molecular target: Gal(a1-3)Gal(b1-3)GlcNAc(b1-2)Man(a1-3)[Gal(a1-3)Gal(b1-3)GlcNAc(b1-2)Man(a1-6)]Man(b1-4)GlcNAc(b1-4)GlcNAc
# Outline: as §1
# [7] = molecular target: Gal(a1-3)Gal(b1-4)[Fuc(a1-3)]GlcNAc(b1-2)Man(a1-3)[Gal(a1-3)Gal(b1-4)[Fuc(a1-3)]GlcNAc(b1-2)Man(a1-6)]Man(b1-4)GlcNAc(b1-4)GlcNAc
# Outline: as §1
# [8] = molecular target: Gal(a1-3)GalNAc
# Outline: as §1
# [9] = molecular target: Gal(a1-3)[Gal(a1-4)]Gal(b1-4)GlcNAc
# Outline: as §1
# [10] = molecular target: Gal(a1-4)Gal(b1-4)Glc
# Outline: as §1
# [11] = molecular target: Gal(a1-4)Gal(b1-4)GlcNAc(b1-3)Gal(b1-4)Glc
# Outline: as §1
# [12] = molecular target: Gal(b1-3)GalNAc(b1-4)Gal(b1-4)Glc
# Outline: as §1
# [13] = molecular target: Gal(b1-3)GlcNAc(b1-3)Gal(b1-3)GlcNAc
# Outline: as §1
# [14] = molecular target: Gal(b1-3)GlcNAc(b1-3)Gal(b1-4)[Fuc(a1-3)]GlcNAc(b1-6)[Gal(b1-3)GlcNAc(b1-3)]Gal(b1-4)Glc
# Outline: as §1
# [15] = molecular target: Gal(b1-3)GlcNAc6S
# Outline: as §1
# [16] = molecular target: Gal(b1-3)[Fuc(a1-4)]GlcNAc(b1-6)GalNAc
# Outline: as §1
# [17] = molecular target: Gal(b1-4)GlcNAc
# Outline: as §1
# [18] = molecular target: Gal(b1-4)GlcNAc(b1-3)Gal(b1-4)GlcNAc(b1-3)Gal(b1-4)GlcNAc(b1-3)Gal(b1-4)GlcNAc(b1-2)[Gal(b1-4)GlcNAc(b1-3)Gal(b1-4)GlcNAc(b1-3)Gal(b1-4)GlcNAc(b1-3)Gal(b1-4)GlcNAc(b1-6)]Man(a1-6)[Gal(b1-4)GlcNAc(b1-3)Gal(b1-4)GlcNAc(b1-3)Gal(b1-4)GlcNAc(b1-3)Gal(b1-4)GlcNAc(b1-2)Man(a1-3)]Man(b1-4)GlcNAc(b1-4)[Fuc(a1-6)]GlcNAc
# Outline: as §1
# [19] = molecular target: GalNAc(a1-3)Gal
# Outline: as §1
# [20] = molecular target: GalNAc(b1-3)Gal(a1-4)Gal(b1-4)GlcNAc
# Outline: as §1
# [21] = molecular target: GalNAc(b1-3)Gal(a1-6)Gal(b1-4)Glc
# Outline: as §1
# [22] = molecular target: GalNAc(b1-4)GlcNAc
# Outline: as §1
# [23] = molecular target: GalNAc(b1-6)GalNAc
# Outline: as §1
# [24] = molecular target: Glc(a1-6)Glc(a1-6)Glc
# Outline: as §1
# [25] = molecular target: GlcNAc(a1-4)Gal(b1-4)GlcNAc(b1-3)Gal(b1-4)[Fuc(a1-3)]GlcNAc(b1-3)Gal(b1-4)[Fuc(a1-3)]GlcNAc
# Outline: as §1
# [26] = molecular target: GlcNAc(b1-3)Gal(b1-4)GlcNAc
# Outline: as §1
# [27] = molecular target: GlcNAc(b1-3)Gal(b1-4)GlcNAc(b1-2)Man(a1-3)[GlcNAc(b1-3)Gal(b1-4)GlcNAc(b1-2)Man(a1-6)]Man(b1-4)GlcNAc(b1-4)GlcNAc
# Outline: as §1
# [28] = molecular target: GlcNAc(b1-3)Gal(b1-4)GlcNAc(b1-2)[GlcNAc(b1-3)Gal(b1-4)GlcNAc(b1-6)]Man(a1-6)[GlcNAc(b1-3)Gal(b1-4)GlcNAc(b1-2)Man(a1-3)]Man(b1-4)GlcNAc(b1-4)GlcNAc
# Outline: as §1
# [29] = molecular target: GlcNAc(b1-3)Gal(b1-4)GlcNAc(b1-3)Gal(b1-4)GlcNAc(b1-2)Man(a1-3)[GlcNAc(b1-3)Gal(b1-4)GlcNAc(b1-3)Gal(b1-4)GlcNAc(b1-2)Man(a1-6)]Man(b1-4)GlcNAc(b1-4)GlcNAc
# Outline: as §1
# [30] = molecular target: Man(a1-2)Man(a1-6)[Man(a1-3)]Man(a1-6)[Man(a1-2)Man(a1-2)Man(a1-3)]Man(b1-4)GlcNAc(b1-4)GlcNAc
# Outline: as §1
binder,measurement,setting,value
B1,glycan array binding signal (z-score),[1],0.117
same,glycan array binding signal (z-score),[2],-0.147
same,glycan array binding signal (z-score),[3],6.68
same,glycan array binding signal (z-score),[4],-1.03
same,glycan array binding signal (z-score),[5],0.373
same,glycan array binding signal (z-score),[6],-0.319
same,glycan array binding signal (z-score),[7],-0.503
same,glycan array binding signal (z-score),[8],2.27
same,glycan array binding signal (z-score),[9],7.86
same,glycan array binding signal (z-score),[10],1.77
same,glycan array binding signal (z-score),[11],-0.604
same,glycan array binding signal (z-score),[12],2.46
same,glycan array binding signal (z-score),[13],-0.764
same,glycan array binding signal (z-score),[14],0.008
same,glycan array binding signal (z-score),[15],-0.425
same,glycan array binding signal (z-score),[16],-0.479
same,glycan array binding signal (z-score),[17],-0.271
same,glycan array binding signal (z-score),[18],2.72
same,glycan array binding signal (z-score),[19],0.654
same,glycan array binding signal (z-score),[20],2.72
same,glycan array binding signal (z-score),[21],-0.342
same,glycan array binding signal (z-score),[22],8.03
same,glycan array binding signal (z-score),[23],0.632
same,glycan array binding signal (z-score),[24],-0.27
same,glycan array binding signal (z-score),[25],0.876
same,glycan array binding signal (z-score),[26],-0.07
same,glycan array binding signal (z-score),[27],0.049
same,glycan array binding signal (z-score),[28],1.61
same,glycan array binding signal (z-score),[29],1.68
same,glycan array binding signal (z-score),[30],-0.021
